# GSIS activator: primary screen for activators of insulin secretion dependent on glucose, INS-1E cells, GLuc reporter luminescence; INS-1E GLuc reporter insulin secretion, 2-3 h; activation, % at 16.6 µM; AID 743287; hit rate 0.61% among 370,000;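 active = lowest replicate activation of at least 40%, so every replicate reaches that level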;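 also: 0% = median of neutral control wells and 100% = median of IBMX positive control wells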
# hiPSC survival: enhancers of human iPSC single-cell survival; hiPSC single-cell survival, ATPlite luminescence; 100% = ROCK inhibitor wells, 0% = DMSO; AID 602274; survival enhancement, % at 20 µM; hit rate 0.044% among 360,000; in the data active = survival enhancement above about 18%;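 also: cells exposed to compounds for 16 hours before the ATP read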
# ABCB6 inh MLPCN: blocks the human ABCB6 transporter; Q9NP58; K562-ABCB6 porphyrin accumulation, flow cytometry, 1 h; stronger effect = lower value; fluorescence ratio to DMSO, % at 10 µM; hit rate 0.19% among 360,000; AID 602162;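 active = fluorescence ratio to DMSO below 75%, the collection mean minus 3 SD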;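 also: signal is porphyrin accumulated inside mitochondria; 100% equals median channel fluorescence of DMSO control wells; lower ratio means ABCB6 inhibition with less porphyrin fluorescence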
# ARNT-TACC3 inh: disruptors of human ARNT/TACC3 interaction. AlphaScreen His-ARNT PAS-B/GST-TACC3 binding, luminescence; TACC3 fragment carries E629A point mutation. inhibition, % at 9.99 µM. hit rate 0.66% among 390,000. AID 623870;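 active = mean inhibition of replicates at least 50% and at least half of replicates each reaching 50%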;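 also: 0% = complete ARNT plus TACC3 wells and 100% = ARNT alone without TACC3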
# NRP1-CendR mod: modulators of CendR peptide binding to human neuropilin-1; O14786; FAM-RPARPAR peptide binding to NRP-1, fluorescence polarization; inhibition, % at 25 µM; hit rate 0.85% among 360,000;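 active = inhibition or corrected inhibition above about 18%, plus a signal ratio from 0.5 to 1.5, limit read from the data, passing the limit was not always enough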
# Target sequence (O14786 whole entry, looked up): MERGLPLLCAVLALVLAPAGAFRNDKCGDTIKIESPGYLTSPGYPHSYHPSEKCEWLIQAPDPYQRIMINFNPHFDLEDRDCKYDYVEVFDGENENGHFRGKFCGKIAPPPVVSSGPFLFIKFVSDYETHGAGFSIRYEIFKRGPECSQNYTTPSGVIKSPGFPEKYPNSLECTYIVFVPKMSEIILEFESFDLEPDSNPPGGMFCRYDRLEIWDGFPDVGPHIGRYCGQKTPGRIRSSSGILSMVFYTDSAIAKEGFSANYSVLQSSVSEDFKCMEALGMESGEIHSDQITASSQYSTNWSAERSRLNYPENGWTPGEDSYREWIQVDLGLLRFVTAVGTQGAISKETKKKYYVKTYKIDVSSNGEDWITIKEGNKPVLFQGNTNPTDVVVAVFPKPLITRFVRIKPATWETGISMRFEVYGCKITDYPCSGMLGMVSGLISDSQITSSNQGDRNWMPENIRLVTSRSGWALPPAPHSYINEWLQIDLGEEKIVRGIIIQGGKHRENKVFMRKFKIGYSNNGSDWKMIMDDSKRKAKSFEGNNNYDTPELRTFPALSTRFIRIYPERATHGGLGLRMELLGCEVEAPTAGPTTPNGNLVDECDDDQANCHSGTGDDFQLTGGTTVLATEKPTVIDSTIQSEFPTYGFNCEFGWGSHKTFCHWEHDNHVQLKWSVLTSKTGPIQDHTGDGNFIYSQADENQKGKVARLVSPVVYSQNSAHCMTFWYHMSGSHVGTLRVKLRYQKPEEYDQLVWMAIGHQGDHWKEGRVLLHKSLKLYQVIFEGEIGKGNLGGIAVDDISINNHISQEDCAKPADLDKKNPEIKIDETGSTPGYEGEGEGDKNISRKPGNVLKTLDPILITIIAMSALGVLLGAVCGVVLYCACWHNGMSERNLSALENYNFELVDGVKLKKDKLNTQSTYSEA
# ABCB6 inh CP1: blocks the human ABCB6 transporter. shares compounds with ABCB6 inh MLPCN. K562-ABCB6 porphyrin accumulation, flow cytometry, 1 h; stronger effect = lower value. ratio response (% of DMSO), % at 10 µM. 700 tested, under 10 active. AID 602430;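 active = repeat-averaged ratio response below 75% of DMSO, the collection mean minus 3 SD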;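 also: median porphyrin fluorescence at 575 nm with 488 nm excitation from mitochondria; lower ratio means less porphyrin signal so ABCB6 inhibition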
# The depositor's hits bear a star; i = inactive; · = not tested or not shown; ! = not active in a repeat. Hits are enriched below; roughly 1.8% of the tested compounds scored in any of these assays.
SMILES,GSIS activator,hiPSC survival,ABCB6 inh MLPCN,ARNT-TACC3 inh,NRP1-CendR mod,others
CC1CN(c2ccc([N+](=O)[O-])cc2Cl)CCN1 (stereo unspecified),2.0,-1.7,99.0,48.9*,-2.6,
CCC1CN1P(=O)(Oc1ccc(Cl)cc1)N1CC1CC (stereo unspecified),·,-2.8,97.0,6.6,33.7*,
CN1CCN(c2ccc([N+](=O)[O-])cc2Cl)CC1,-4.0,-0.8,100.0,0.8,-2.4,
CCCCn1c(O)c(C(CC)=Nc2ccc(OCC)cc2)c(=O)[nH]c1=O,·,5.4,74.0*,-1.4,-1.2,ABCB6 inh CP1=98.0
CN(C)c1ccc(/C=C/C=C/c2sc3ccccc3[n+]2C)cc1,-52.5,-0.7,198.0,23.3,-8.9,
CC[n+]1c(-c2ccccc2)c2cc(N)ccc2c2ccc(N)cc21,-37.8,-2.1,i,0.8,46.9*,
CC(C)OP(=O)(OC(C)C)C(O)c1cccnc1 (stereo unspecified),3.7,1.7,85.0,·,-0.2,
C=C(C=O)CC1CC(O)[C@]2(C)OC3CC4OC5C[C@]6(C)O[C@]7(C)CCC8OC9C[C@]%10(C)OC%11C(C)=CC(=O)OC%11CC%10OC9C[C@@H](C)C8OC7CC6O[C@]5(C)CC5OC5C4OC3CC2O1 (stereo partly specified),·,39.9*,98.0,-5.8,-7.2,
CN(C)[C@@H]1C(=O)C(C(N)=O)=C(O)[C@@]2(O)C(=O)C3=C(O)c4c(O)cccc4[C@@](C)(O)[C@H]3[C@H](O)[C@@H]12,·,1.6,107.0,51.6*!,-31.8,
O=P(O)(O)CN1CCNCCN(CP(=O)(O)O)CCNCC1,·,0.3,94.0,-11.4,29.5*,
CCNc1nc(Cl)nc(NC(C)C)n1,71.4*,-1.1,97.0,0.7,11.4,
CC(C)c1cc(Br)c(NC(=O)Nc2cccnc2)c(Br)c1,114.5*,-0.6,97.0,-0.2,-7.1,
CCOC(=O)c1c(-n2c(C)cc(/C=C3/C(=O)NC(=O)N(CC)C3=O)c2C)sc2c1CCCC2,-5.9,2.1,73.0*,·,6.8,ABCB6 inh CP1=107.0
C/C=C/c1ccc(C2[C@@H]3CN(C(=O)C4CCC4)C[C@H]2N3)cc1 (stereo partly specified),5.0,·,·,·,·,
COC(=O)[C@@H]1[C@@H](CO)[C@@H]2Cn3c(ccc(-c4ccccc4)c3=O)[C@H]1N2CC1CC1,18.0,·,·,-10.4,·,
Cc1ccccc1NC(=NCCCN1CC1)Nc1ccccc1C,·,0.4,94.0,-8.0,40.5*,
CN(C)[C@@H]1C(=O)C(C(N)=O)=C(O)[C@@]2(O)C(=O)C3=C(O)c4c(O)cccc4[C@@](C)(O)C3C[C@@H]12 (stereo partly specified),·,-3.3,110.0,20.2,-5.1,
C=C(CO)CC1CC(O)[C@]2(C)OC3CC4OC5C[C@]6(C)O[C@]7(C)CCC8OC9C[C@]%10(C)OC%11C(C)=CC(=O)OC%11CC%10OC9C[C@@H](C)C8OC7CC6O[C@]5(C)C/C=C\C4OC3CC2O1 (stereo partly specified),44.8,-0.9,95.0,8.8,3.0,
N#Cc1cccc(-c2ccc([C@@H]3[C@@H](CO)N4CCCCN(C(=O)Cc5ccncc5)C[C@H]34)cc2)c1,20.5,·,·,6.1,·,
CC[n+]1c(/C=C/C=C/c2ccc(N(C)C)cc2)sc2ccccc21,-58.5,0.4,315.0,48.4*,-26.4,
Cc1nc2ccccc2c(=O)n1-c1ccc(Cl)c(Cl)c1,40.2*,-0.1,99.0,-3.6,1.9,
CC1CN(c2cc([N+](=O)[O-])ccc2Cl)CC(C)N1 (stereo unspecified),41.2*,-2.1,106.0,-7.1,4.3,
C=C1C(=O)O[C@@H]2C[C@@H](C)[C@@H]3C=CC(=O)[C@@]3(C)[C@@H](O)[C@H]12,57.1,81.5*,95.0,-1.5,-11.3,
Cc1ccccc1NC(=O)c1cc(-c2ccccc2)n(CCCN2CCOCC2)c1C,-0.1,-0.2,99.0,·,-3.5,
COC(=O)[C@H]1[C@H](CO)[C@H]2Cn3c(cccc3=O)[C@@H]1N2C(=O)C1CCCC1,9.1,·,·,·,·,
CCOC(=O)[C@@H]1[C@@H]2NC(=S)N[C@@]1(C)Oc1ccccc12,·,·,·,22.7,·,
CCCCn1c(O)c(C(CC)=Nc2ccc(OC)cc2OC)c(=O)[nH]c1=O,·,-0.9,101.0,·,-7.5,

# Screening results (PubChem BioAssay)
